Source: PubChem BioAssay
This is a sample that favours compounds with a hit; in the whole collection about 7.3% have one here.
HCMV antiviral = human cytomegalovirus inhibition. activity change, negative = inhibition, % at 57.5 µM. AID 1259415. HFF cells, HCMV-luciferase reporter, 72 h; hits give low values. 410,000 tested, 4.5% active; in the data active = activity change below about -60%; inconclusive = no clear call, values can overlap the other calls; inactive = above about -39%
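Two compound doses tested in HFFs infected with HCMV-luciferase, MOI 1 PFU/cell, 72 h at 37C. Lysate luminescence read with OneGlo; data normalized against buffer-only and 10uM Salinomycin inhibitor controls.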
FMDV antiviral = foot and mouth disease virus antiviral activity. AID 1159524. 410,000 tested, 1.2% active. FMDV antiviral cell-based qHTS. Potency, µM (doses to about 57.9 µM), without a hit: at the top dose activity change, negative = inhibition, most hits filed as inhibitors; calls by dose curve; tested in HEK293T cells; also: read-out not given here; potency is read from the fitted curve at half-maximal effect; nearly all actives have a fitted effect of over 45% in size
HCV inh = HCV inhibition; Huh7.5.1 HCVcc-Cre infection, luciferase reporter, 44 h; Potency, µM (titrated, usually from 41.8 µM), inactives show at the top dose activity change, negative = inhibition, hits mostly inhibitors; 340,000 tested, 3.4% active; active = well fitted inhibition curve with a large enough effect; inconclusive = small, poorly fitted or top-dose-only effect, or another doubt; inactive = no such curve, though single readings can be large or run the other way; also: potency is read from the fitted curve at half-maximal effect
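Antiviral activity was scored by luciferase reporter output from cells infected with HCVcc-Cre (~0.5 moi) in presence of compound, 44 h infection period, cells seeded 1,000/well 4 h prior.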
Vaccinia mCherry = inhibitors of vaccinia virus infection (mCherry reporter signal) | Vaccinia virus mCherry reporter infection, fluorescence | Potency, µM (series often up to 36.5 µM), inactives show at the highest dose activity change, negative = inhibition, usual class: inhibitors | 310,000 tested, 0.63% active; calls by dose curve; tested in A549 cells; also: potency is read from the fitted curve at half-maximal effect; nearly all actives have a fitted effect of over 35% in size
VACV Venus inh = inhibitors of vaccinia virus (Venus reporter); AID 720580; Vaccinia virus Venus reporter expression, fluorescence; Potency, µM (doses to about 36.5 µM), inactives show top-dose activity change, negative = inhibition, hits mostly inhibitors; 330,000 tested, 0.46% active; calls by dose curve; tested in A549 cells; also: potency is read from the fitted curve at half-maximal effect; nearly all actives have a fitted effect of over 30% in size
Numbers without * were called inactive; i = inactive; ? = inconclusive; . = not tested or not shown; + = active, no number; [ ] = another dose, or the depositor's remark. % is scaled to controls: 0 for no effect and ±100 for the full control effect.

SMILES	HCMV antiviral	FMDV antiviral	HCV inh	Vaccinia mCherry	VACV Venus inh
COC(=O)CC(=O)CSc1nc2cc(C(=O)NCC(C)C)ccc2c(=O)n1CCc1ccccc1	-94*	-18%	.	-9%	-12%
CC1CCc2c(sc(NC(=O)Cn3cnc([N+](=O)[O-])n3)c2C(N)=O)C1 (stereo unspecified)	-62*	-13%	12%	.	.
Cc1nnc(N(CCC#N)CCC#N)s1	-72*	-16%	24%	-11%[1.46 µM]	-8%
O=c1c(CCc2ccccc2)nc2cnc(N3CCNCC3)nc2n1-c1ccccc1	.	0%	.	.	.
Cc1ccccc1CN1C[C@@H]2C[C@@H](c3cn[nH]c3-c3ccc(F)cc3)N3CCC[C@@]23C1=O	-71*	15%	?	?	-15%
COc1cccc(N2CC(NC(=O)CCCc3ccccc3)CC2=O)c1 (stereo unspecified)	-6	-12%	.	-14%[7.34 µM]	-18%[7.34 µM]
CN1C(=O)C(CC(=O)NCCc2ccccc2)N(NC(=O)c2ccc(Cl)cc2)C1=S (stereo unspecified)	-74*	-10%	-8%	.	.
O=C(Nc1ccccc1O)c1ccc2c(c1)C(=O)N(N1C(=O)c3ccccc3C1=O)C2=O	76	?	14%	-10%	-5%
O=C(NCc1ccccc1Cl)NCc1noc2ccccc12	39	27%	.	3%	-5%
CN(NS(=O)(=O)c1ccccc1)C(=O)c1ccccc1	-100*	-15%	17%	-19%	5%
CCCCOc1ccc(Cn2c(=O)oc3ccc(C)cc32)cc1	18	-3%	.	3%	-1%
Cc1ccc(NC(=O)c2cnc(N3CCN(c4ccccn4)CC3)c3ccccc23)c(Br)c1	-70*	6.3µM*	7.1µM*	?	?
NNC(=O)/C(=N/Nc1ccccc1)S(=O)(=O)c1ccc(Cl)cc1	-26	-22%	10µM*	?	-29%
COc1ccccc1CNS(=O)(=O)c1ccc2c(c1)CC(C)N2C(C)=O (stereo unspecified)	-26	15%	.	-8%	-14%
COc1ccc(Cl)cc1C(=O)Nc1ccc([N+](=O)[O-])cc1Cl	.	.	.	-13%	-10%
CCOc1ccccc1CNS(=O)(=O)c1ccc(-c2cnc(C3CC3)o2)cc1	-69*	?	?	?	?
COc1cc2c(NC3CCN(C)CC3)nc(N3CCCN(C)CC3)nc2cc1OCCCCC(N)=O	.	.	.	-18%	-15%
CCN1CCN(CCCNC(=O)C2CCCN(c3nc4c(C)cc(C)cc4s3)C2)CC1 (stereo unspecified)	-4	15%	10µM*	i	-25%
O=C(Nc1ccc(C(=O)OCc2cc(=O)n3c4c(sc3n2)CCCC4)cc1)c1ccc(Cl)cc1	?	-5%	.	-12%	-8%
CC(C)(C)c1ccc(-c2cc(-c3ccccc3O)[nH]n2)cc1	-95*	-47%	?	-26%	?
Cc1ccc(C)c(NC(=O)Cn2cc(S(=O)(=O)N3CCCC3)c(S(=O)(=O)N3CCCC3)c2)c1	6	1%	.	-7%	-9%
COc1ccc(OC)c(N2C(=O)/C(=C/c3ccco3)C(=O)NC2=S)c1	.	-28%	-26%	2%	9%
CC(=O)c1cccc(NC(=O)c2ccccc2OCc2ccc(F)cc2)c1	-35	-10%	?	-16%	-9%
O=C(CN1C(=O)/C(=C\c2ccccc2Cl)Sc2ccccc21)NCCCN1CCOCC1	-3	20%	?	.	.
O=C(c1cn(-c2ccccc2)nc1-c1ccc(Br)cc1)N1CCOCC1	?	-10%	22%	-1%	-23%
SMILES	HCMV antiviral	FMDV antiviral	HCV inh	Vaccinia mCherry	VACV Venus inh
O=C(Nc1noc2ccccc12)c1ccc(F)cc1	107	?	.	-3%	-1%
CCOC(=O)Cc1csc(NC(=S)NC(=O)c2ccc(F)cc2)n1	-62*	-20%	-6%	-5%	-4%
COc1ccc(CC(=O)N2CCN(c3ccccc3F)CC2)cc1OC	-33	-22%	11µM*	-3%	-11%
Cc1ccc(NC(=O)Cn2c(=O)oc3cc(S(=O)(=O)N4CCCCCC4)ccc32)cc1Cl	0	?	.	?	?
O=C(N[C@@H](Cc1cccnc1)C(=O)N1CCC[C@H]1C(=O)NCCc1ccccc1Cl)c1cccs1	-17	.	.	.	.
CCOC(=O)c1c(NC(=O)COc2cccc3c2CCN(C)C3=O)sc2c1CCC2	-63*	?	-4%	-17%	?
CCn1c(=O)c2cc(C(=O)NCCC(C)C)sc2c2ccccc21	56	10%	-9%	.	.
O=C(Nc1ccc(Nc2ccccc2)cc1)N1CCOCC1	-63*	4%	-4%	-7%	4%
c1ccc(N2CCN(c3ncnc4scc(-c5cccs5)c34)CC2)cc1	-38	-9%	11µM*	.	.
CC1CCN(Cc2c(C(=O)N/N=C/c3cc(Cl)ccc3O)nnn2-c2nonc2N)CC1	-100*	-15%	10µM*	5µM*	?
Cc1ccc(S(=O)(=O)N2CCN(Cc3ccccc3)CC2)c(C)c1N(C)S(=O)(=O)c1ccccc1	-81*	-28%	?	-25%	-19%
C=CCN(c1ccccc1)S(=O)(=O)c1cccc(C(=O)NCC(c2ccc(OC)cc2)N2CCCCC2)c1 (stereo unspecified)	-14	-6%	6.3µM*	?	?
Cc1ccc(C2=Nc3ccccc3N(CC(=O)NCc3ccc(F)cc3)C(=O)C2)cc1C	1	12%	.	?	-20%
Cc1ccc(NC(=O)c2nc[nH]c2C(=O)NCCCCCNC(=O)OC(C)(C)C)cc1	-64*	?	?	-12%	?
Cc1ccc2nc3sc(C(=O)N4CCOCC4)c(N)c3cc2c1	-69*	10µM*	28%	?	-12%
CC(=O)c1cccc(NC(=O)c2sc(-n3nc(C)c(Cc4ccc5c(c4)OCO5)c3C)nc2C)c1	15	?	.	-19%	?
COc1ccc(/C=C2\SC(=S)N(CCC(=O)N3CCCCC3CCO)C2=O)cc1 (stereo unspecified)	-84*	?	-16%	.	.
O=C1C=CC2C3C(=O)N(c4ccccc4)C(=O)C3C1N2Cc1ccccc1 (stereo unspecified)	-78*	10µM*	?	28µM*	?
O=C(Nc1ccn(CCCNCc2ccc3c(c2)OCO3)c(=O)n1)OCc1ccccc1	-4	16%	10µM*	i	-17%
CC(C)(C)S(=O)N1C[C@@H]2CC(=O)C(c3ccccc3)=C2[C@H]1CCO (stereo partly specified)	16	.	.	.	.
COc1cc(/C=C2\COC/C(=C\c3ccc(O)c(OC)c3)C2=O)ccc1O	-99*	18µM*	11µM*	?	?
FC(F)(F)c1cc(-c2ccccc2)nc(N2CCOCC2)n1	?	-13%	8.9µM*	-26%	-22%
Cc1ccc(NC(=O)C2(C)Cc3ccccc3C(=O)O2)c(C)c1 (stereo unspecified)	20	-20%	.	2%	-2%
COc1cc(CNCC(C)C)cc(Br)c1OCC(=O)Nc1ccccc1	19	-17%	?	.	.
C=CCN1C(=O)/C(=C/c2cc(C)n(-c3cccnc3)c2C)C(=O)NC1=S	-14	35µM*	25%	-9%	13%
O=c1cnc2cncnc2n1Cc1ccc(F)cc1	.	-3%	.	.	.
CCN(c1ccccc1)S(=O)(=O)c1cccc(C(=O)OCC(=O)c2c(N)n(C)c(=O)n(C)c2=O)c1	0	-28%	?	.	.
COc1ccc(OC)c(NC(=O)CN2CCCN(Cc3ccccc3Cl)S2(=O)=O)c1	0	-6%	.	-17%	-12%
